This note sets out measurements from PubChem BioAssay (NCATS).

Inconclusive results are not listed. Where a call stands in place of a potency, no number is given. A number with no mark means an inactive call. The source made the active and inactive calls. The call rests on the fitted dose curve; in most records, active means well fitted curve in the direction sought with a large enough effect; inconclusive means small, poorly fitted or top-dose-only effect, or another doubt; inactive means no such curve, though single readings can be large; an effect the other way counts as inactive or inconclusive.

Sequence of Rap guanine nucleotide exchange factor 4 (Homo sapiens) (Q8WZA2 whole entry, looked up): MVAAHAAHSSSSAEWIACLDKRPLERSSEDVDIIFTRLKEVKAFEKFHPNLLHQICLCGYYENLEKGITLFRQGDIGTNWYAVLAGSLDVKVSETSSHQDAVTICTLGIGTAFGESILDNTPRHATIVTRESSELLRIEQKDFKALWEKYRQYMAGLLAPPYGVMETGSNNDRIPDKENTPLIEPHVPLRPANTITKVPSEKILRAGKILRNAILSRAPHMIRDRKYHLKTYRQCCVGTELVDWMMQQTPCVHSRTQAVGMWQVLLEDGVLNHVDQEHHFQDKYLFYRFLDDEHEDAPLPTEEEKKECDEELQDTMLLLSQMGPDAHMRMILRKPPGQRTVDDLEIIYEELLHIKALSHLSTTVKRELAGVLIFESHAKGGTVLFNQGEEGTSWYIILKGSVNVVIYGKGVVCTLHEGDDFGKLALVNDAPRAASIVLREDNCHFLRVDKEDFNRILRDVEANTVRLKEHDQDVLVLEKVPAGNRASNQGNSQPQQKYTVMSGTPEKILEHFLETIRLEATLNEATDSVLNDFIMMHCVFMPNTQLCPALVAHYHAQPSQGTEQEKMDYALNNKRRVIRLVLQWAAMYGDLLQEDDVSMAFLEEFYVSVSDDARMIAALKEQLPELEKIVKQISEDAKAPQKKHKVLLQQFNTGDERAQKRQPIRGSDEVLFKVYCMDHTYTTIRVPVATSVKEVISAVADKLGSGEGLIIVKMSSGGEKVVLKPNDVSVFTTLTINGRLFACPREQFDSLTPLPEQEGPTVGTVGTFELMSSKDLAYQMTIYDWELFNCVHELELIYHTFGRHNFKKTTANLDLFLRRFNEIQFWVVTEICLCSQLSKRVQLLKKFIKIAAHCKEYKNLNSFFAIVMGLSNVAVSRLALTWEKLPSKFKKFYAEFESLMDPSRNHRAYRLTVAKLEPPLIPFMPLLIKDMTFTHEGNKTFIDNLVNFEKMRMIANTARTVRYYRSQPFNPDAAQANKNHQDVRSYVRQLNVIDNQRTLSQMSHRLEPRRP
Sequence of Rap guanine nucleotide exchange factor 3 (Homo sapiens) (O95398 whole entry, looked up): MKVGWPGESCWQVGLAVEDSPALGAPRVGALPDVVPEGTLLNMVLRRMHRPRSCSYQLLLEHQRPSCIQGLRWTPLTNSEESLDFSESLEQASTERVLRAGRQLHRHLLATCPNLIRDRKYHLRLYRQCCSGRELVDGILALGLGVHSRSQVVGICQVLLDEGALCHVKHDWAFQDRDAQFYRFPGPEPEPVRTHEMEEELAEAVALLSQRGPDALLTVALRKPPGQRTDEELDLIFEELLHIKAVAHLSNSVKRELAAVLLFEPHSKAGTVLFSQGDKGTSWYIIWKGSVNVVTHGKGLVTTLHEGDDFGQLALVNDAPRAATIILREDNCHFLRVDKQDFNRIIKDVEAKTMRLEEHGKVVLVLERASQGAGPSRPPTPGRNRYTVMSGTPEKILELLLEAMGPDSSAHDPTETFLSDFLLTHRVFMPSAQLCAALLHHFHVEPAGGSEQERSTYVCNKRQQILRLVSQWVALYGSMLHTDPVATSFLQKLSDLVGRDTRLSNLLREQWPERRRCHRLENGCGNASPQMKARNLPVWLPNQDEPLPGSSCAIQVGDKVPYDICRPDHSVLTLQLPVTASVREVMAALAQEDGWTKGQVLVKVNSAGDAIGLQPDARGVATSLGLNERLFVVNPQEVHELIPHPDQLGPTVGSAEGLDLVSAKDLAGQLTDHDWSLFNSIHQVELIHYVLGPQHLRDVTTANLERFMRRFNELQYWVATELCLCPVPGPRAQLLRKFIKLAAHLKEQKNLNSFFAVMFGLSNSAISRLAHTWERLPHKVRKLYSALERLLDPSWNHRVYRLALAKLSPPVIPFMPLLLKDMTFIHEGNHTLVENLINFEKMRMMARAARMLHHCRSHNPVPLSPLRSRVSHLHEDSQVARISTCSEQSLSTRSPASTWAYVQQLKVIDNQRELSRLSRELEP

The first assay has as its target Rap guanine nucleotide exchange factor 3 (Homo sapiens) (UniProt O95398). The assay can be described thus: Confirmatory qHTS for antagonist of cAMP-regulated guanine nucleotide exchange factor 3 (EPAC1) (AID 1645880). Further: nearly all actives have a fitted effect of over 55% in size. Further: potency means the concentration at half of the fitted maximal effect. To be noted: EPAC1 Rap1B-BODIPY-GDP exchange, fluorescence; activity, negative = inhibition: at 115 µM (top of the series). The essentials:
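Released BODIPY-GDP fluoresces less than Rap1-bound BODIPY-GDP; the signal is followed at 480/540 nm at 5-min intervals over 30 min, after 5 min at room temperature. Reactions contain 100 nM EPAC1, 250 nM RAP1B-BODIPY-GDP and 50 uM GDP; results are normalized to ATA and DMSO.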
Turning to `CCc1ccc(NC(=O)/C(C#N)=C/c2cc3ccc(C)cc3nc2N2CCOCC2)cc1`, the Potency entry was “inactive”.

On to `COC(=O)c1cc2oc(C)cc2n1Cc1cc(C)ccc1C`, for which the Potency result was “inactive”.

As for `COc1ccccc1-c1oc2ccccc2c1-c1ccc2c(c1)OCO2`, the Potency result is “inactive”.

As for `O=C(CSc1nc2ccccc2o1)NCc1ccc2c(c1)OCO2`, the Potency entry is “inactive”.

For the compound `O=C(N/N=C/c1cc(Cl)cc([N+](=O)[O-])c1O)NC12CC3CC(CC(C3)C1)C2`, the Potency is 10.7 µM (active).

`CC(C)(C)C1CCc2c(sc(NC(=O)CCC(=O)O)c2C(=O)Nc2ccccc2C(F)(F)F)C1` (stereo not given): the Potency was 42.6 µM (active).

With `COc1ccc(OC)c(NC(=S)N2c3ccccc3CC2C)c1` (stereo not given), the Potency entry is “inactive”.

As for `COC(=O)c1ccc2nc(-c3ccccc3)c(Cc3cccc(F)c3)n2c1`, the Potency entry was “inactive”.

As for `CC(/C=C/c1ccc(N(C)C)cc1)=N\N=C1\NC(=O)CC(C(=O)Nc2ccccc2)S1` (stereo not given), the Potency entry is “inactive”.

Regarding `COc1ccc(Cl)cc1NC(=O)CN(C)C(C)C(=O)NC(=O)NC1CCCCC1` (stereo not given), the Potency entry was “inactive”.

Consider `CN1CCS/C1=C\C=C1/SC(=S)N(CC(=O)O)C1=O`, for which the Potency result is “inactive”.

As to `CCOc1ccc2c(ccc(/C=C/c3cc(C)c4cccnc4c3O)[n+]2C)c1`, the Potency was 60.1 µM (active).

For the compound `COc1ccc(-c2ncccc2OC(=O)C23CC4CC(CC(C4)C2)C3)cc1OC`, the Potency entry was “inactive”.

For the compound `O=c1oc2cc(O)ccc2cc1-c1nnc(Nc2ccccc2F)s1`, the Potency entry is “inactive”.

With `COc1ccc(OC)c(/C=C2\SC(=S)N(Cc3cccnc3)C2=O)c1`, the Potency entry is “inactive”.

On to `Cc1ccc(S(=O)(=O)C2(C(=O)Nc3ccc(Br)cc3)CC2)cc1`, for which the Potency entry was “inactive”.

As for `COc1cc2cc3c4c(cc(OC)c(OC)c4c2cc1OC)CCN3C`, the Potency result is “inactive”.

For the compound `O=C(O)c1cc(Nc2cc(Cl)c3nonc3c2[N+](=O)[O-])ccc1O`, the Potency is 9.53 µM (active).

For `Nc1c(C(=O)C2CC2)sc2nc(-c3cccs3)cc(C(F)(F)F)c12`, the Potency entry was “inactive”.

As for `CN(C)c1ccc(C2C=C(c3ccc(Cl)cc3OC(F)F)Nc3ncnn32)cc1` (stereo not given), the Potency result was “inactive”.

`COC(=O)C1=CC(C(=O)c2cccs2)=NN(c2ccc(OC)cc2)C1C(=O)OC` (stereo not given): the Potency result is “inactive”.

For the compound `O=C1/C(=C/C=C/c2ccccc2)Oc2c1ccc(O)c2CN1CCN(CCO)CC1`, the Potency entry was “inactive”.

In the case of `Fc1cc(F)cc(-c2c(-c3ccccc3)ncc3ccc(F)cc23)c1`, the Potency entry was “inactive”.

With `Cc1cccc(C(C)C)c1-n1nnnc1-c1ccccc1`, the Potency result is “inactive”.

`CNC(=O)N(C1=NCC(C)(C)S1)c1ccc(F)c(Cl)c1`: the Potency result was “inactive”.

With `COc1ccc(OC)c(/C=C/c2nc3ccccc3[nH]c2=O)c1`, the Potency entry is “inactive”.

Take `O=S1(=O)NC(c2ccccc2)CC(CC2CCCCC2)O1` (stereo not given): the Potency entry is “inactive”.

With `O=C1OC(c2ccccc2)(c2cc(Br)c(O)c(Br)c2)c2ccccc21` (stereo not given), the Potency is 84.9 µM (active).

On to `CCN1CCN(Cc2c(O)ccc3c2O/C(=C\C=C\c2ccccc2OC)C3=O)CC1`, for which the Potency result was “inactive”.

Regarding `Nc1ccccc1Oc1ccc2ccccc2c1`, the Potency result is “inactive”.

For `Cc1ccc(Nc2cc(C)nc3c(C)ccc([N+](=O)[O-])c23)cc1`, the Potency result is “inactive”.

For `CN(C)c1ccc(/C=C(\C#N)C(=O)c2ccccc2)cc1`, the Potency entry is “inactive”.

For the compound `COC(=O)C1=CN(C(C)c2ccccc2)C=C(C(=O)OC)C1c1cc(OC)c(OC)c(OC)c1` (stereo not given), the Potency result was “inactive”.

On to `CN(C)c1ccc(/C=C/C(=O)c2cccc(Br)c2)cc1`, for which the Potency result is “inactive”.

Take `COC(=O)c1cc(C(=O)c2ccc(Cl)cc2)n2c(=O)/c(=C\N(C)C)sc12`: the Potency entry was “inactive”.

For the compound `Cc1ccc2nc(/C(C#N)=C\c3ccc(N4CCOCC4)o3)[nH]c2c1`, the Potency result is “inactive”.

On to `COc1ccc(OC)c(/C=C/c2nc3ccccc3nc2C)c1`, for which the Potency result was “inactive”.

Consider `CCOC(=O)C1CCCN(c2c(C(=O)c3ccccc3)cnc3ccc(OC)cc23)C1` (stereo not given), for which the Potency entry was “inactive”.

`Cn1c(=O)c(C#N)c(-c2ccc(F)cc2)c2cc(C(=O)c3cc(Cl)cc(Cl)c3O)cnc21`: the Potency entry is “inactive”.

In the case of `CC(NC(=O)/C(C#N)=C/c1ccc(N2CCOCC2)cc1)c1ccccc1` (stereo not given), the Potency entry is “inactive”.

The next assay shares this target. The experiment in a line: Confirmatory qHTS for agonist of cAMP-regulated guanine nucleotide exchange factor 3 (EPAC1) (AID 1645881).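 Further: EPAC1 catalysed release of BODIPY-GDP from Rap1B seen as fluorescence loss; nearly all actives have a fitted effect of over 75% in size.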 To be noted: EPAC1 Rap1B BODIPY-GDP exchange fluorescence; series mostly up to 154 µM. (In general: In qHTS, concentration-response curves come from the screen itself.)
`COc1ccccc1-c1oc2ccccc2c1-c1ccc2c(c1)OCO2`: the Potency entry was “inactive”.

As to `COc1cc2cc3c4c(cc(OC)c(OC)c4c2cc1OC)CCN3C`, the Potency entry is “inactive”.

For the compound `O=C(O)c1cc(Nc2cc(Cl)c3nonc3c2[N+](=O)[O-])ccc1O`, the Potency entry is “inactive”.

As for `Fc1cc(F)cc(-c2c(-c3ccccc3)ncc3ccc(F)cc23)c1`, the Potency result is “inactive”.

Consider `O=C1OC(c2ccccc2)(c2cc(Br)c(O)c(Br)c2)c2ccccc21` (stereo not given), for which the Potency result was “inactive”.

Another assay concerns the target Rap guanine nucleotide exchange factor 4 (Homo sapiens) (UniProt Q8WZA2). The experiment in a line: Confirmatory qHTS for agonist of cAMP-regulated guanine nucleotide exchange factor 4 (EPAC2) (AID 1645884).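 Further: nucleotide exchange releases bodipy-GDP from Rap1 and this lowers its fluorescence; nearly all actives have a fitted effect of over 65% in size.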 Further: potency means the concentration at half of the fitted maximal effect. The settings on record: EPAC2 GEF activity, Rap1B-BODIPY-GDP fluorescence; series mostly up to 154 µM.
Turning to `CCc1ccc(NC(=O)/C(C#N)=C/c2cc3ccc(C)cc3nc2N2CCOCC2)cc1`, the activation was 0% [at 17.1 µM, percent relative to cAMP agonist control].

For `COC(=O)c1cc2oc(C)cc2n1Cc1cc(C)ccc1C`, the Potency entry is “inactive”.

In the case of `O=C(CSc1nc2ccccc2o1)NCc1ccc2c(c1)OCO2`, the Potency entry was “inactive”.

As for `O=C(N/N=C/c1cc(Cl)cc([N+](=O)[O-])c1O)NC12CC3CC(CC(C3)C1)C2`, the Potency result is “inactive”.

Take `CC(C)(C)C1CCc2c(sc(NC(=O)CCC(=O)O)c2C(=O)Nc2ccccc2C(F)(F)F)C1` (stereo not given): the Potency result was “inactive”.

Consider `COc1ccc(OC)c(NC(=S)N2c3ccccc3CC2C)c1` (stereo not given), for which the activation was 12.4% [at 17.1 µM, percent relative to cAMP agonist control].

With `COC(=O)c1ccc2nc(-c3ccccc3)c(Cc3cccc(F)c3)n2c1`, the activation is 4.96% [at 17.1 µM, percent relative to cAMP agonist control].

`CC(/C=C/c1ccc(N(C)C)cc1)=N\N=C1\NC(=O)CC(C(=O)Nc2ccccc2)S1` (stereo not given): the activation is 10% [at 17.1 µM, percent relative to cAMP agonist control].

With `COc1ccc(Cl)cc1NC(=O)CN(C)C(C)C(=O)NC(=O)NC1CCCCC1` (stereo not given), the Potency entry is “inactive”.

Consider `CN1CCS/C1=C\C=C1/SC(=S)N(CC(=O)O)C1=O`, for which the Potency was 79.4 µM (active).

Turning to `CCOc1ccc2c(ccc(/C=C/c3cc(C)c4cccnc4c3O)[n+]2C)c1`, the Potency is 70.8 µM (active).

On to `COc1ccc(-c2ncccc2OC(=O)C23CC4CC(CC(C4)C2)C3)cc1OC`, for which the activation is 1.83% [at 17.1 µM, percent relative to cAMP agonist control].

With `O=c1oc2cc(O)ccc2cc1-c1nnc(Nc2ccccc2F)s1`, the Potency was 14.1 µM (active).

On to `COc1ccc(OC)c(/C=C2\SC(=S)N(Cc3cccnc3)C2=O)c1`, for which the activation was 3.3% [at 17.1 µM, percent relative to cAMP agonist control].

For the compound `Cc1ccc(S(=O)(=O)C2(C(=O)Nc3ccc(Br)cc3)CC2)cc1`, the activation was 6.34% [at 17.1 µM, percent relative to cAMP agonist control].

As to `Nc1c(C(=O)C2CC2)sc2nc(-c3cccs3)cc(C(F)(F)F)c12`, the Potency is 100 µM (active).

As to `CN(C)c1ccc(C2C=C(c3ccc(Cl)cc3OC(F)F)Nc3ncnn32)cc1` (stereo not given), the activation was 4.39% [at 17.1 µM, percent relative to cAMP agonist control].

As to `COC(=O)C1=CC(C(=O)c2cccs2)=NN(c2ccc(OC)cc2)C1C(=O)OC` (stereo not given), the activation was 9.11% [at 17.1 µM, percent relative to cAMP agonist control].

`O=C1/C(=C/C=C/c2ccccc2)Oc2c1ccc(O)c2CN1CCN(CCO)CC1`: the activation was 17.5% [at 17.1 µM, percent relative to cAMP agonist control].

Consider `Cc1cccc(C(C)C)c1-n1nnnc1-c1ccccc1`, for which the activation was 6.22% [at 17.1 µM, percent relative to cAMP agonist control].

In the case of `CNC(=O)N(C1=NCC(C)(C)S1)c1ccc(F)c(Cl)c1`, the Potency result is “inactive”.

Consider `COc1ccc(OC)c(/C=C/c2nc3ccccc3[nH]c2=O)c1`, for which the Potency is 100 µM (active).

With `O=S1(=O)NC(c2ccccc2)CC(CC2CCCCC2)O1` (stereo not given), the activation was 26.6% [at 17.1 µM, percent relative to cAMP agonist control].

`CCN1CCN(Cc2c(O)ccc3c2O/C(=C\C=C\c2ccccc2OC)C3=O)CC1`: the activation is 5.66% [at 17.1 µM, percent relative to cAMP agonist control].

On to `Nc1ccccc1Oc1ccc2ccccc2c1`, for which the Potency result was “inactive”.

As to `Cc1ccc(Nc2cc(C)nc3c(C)ccc([N+](=O)[O-])c23)cc1`, the activation was 6.25% [at 17.1 µM, percent relative to cAMP agonist control].

Turning to `CN(C)c1ccc(/C=C(\C#N)C(=O)c2ccccc2)cc1`, the activation was 17.4% [at 17.1 µM, percent relative to cAMP agonist control].

`COC(=O)C1=CN(C(C)c2ccccc2)C=C(C(=O)OC)C1c1cc(OC)c(OC)c(OC)c1` (stereo not given): the Potency result was “inactive”.

With `CN(C)c1ccc(/C=C/C(=O)c2cccc(Br)c2)cc1`, the activation was -16% [at 17.1 µM, percent relative to cAMP agonist control].

For `COC(=O)c1cc(C(=O)c2ccc(Cl)cc2)n2c(=O)/c(=C\N(C)C)sc12`, the Potency is 100 µM (active).

For the compound `Cc1ccc2nc(/C(C#N)=C\c3ccc(N4CCOCC4)o3)[nH]c2c1`, the activation was 11.1% [at 17.1 µM, percent relative to cAMP agonist control].

`COc1ccc(OC)c(/C=C/c2nc3ccccc3nc2C)c1`: the Potency was 79.3 µM (active).

`CCOC(=O)C1CCCN(c2c(C(=O)c3ccccc3)cnc3ccc(OC)cc23)C1` (stereo not given): the activation is 6.11% [at 17.1 µM, percent relative to cAMP agonist control].

In the case of `Cn1c(=O)c(C#N)c(-c2ccc(F)cc2)c2cc(C(=O)c3cc(Cl)cc(Cl)c3O)cnc21`, the Potency entry was “inactive”.

Regarding `CC(NC(=O)/C(C#N)=C/c1ccc(N2CCOCC2)cc1)c1ccccc1` (stereo not given), the Potency is 112 µM (active).
